Test in all cases: DAPPL (digital affinity profiling via proximity ligation, sequencing); 10 mM Tris-HCl pH 7.5, 50 mM NaCl, 1 mM DTT, 4% glycerol, room temperature, 30 min; GST-TFs on glutathione beads, 16-mer random dsDNA library, 0.1% formaldehyde crosslink after washing; high values mean tight binding
What all share (settings): protein: recombinant; tags: N-terminal GST; dsDNA, one strand shown

Assay [1] addresses T1, FLI1 (Homo sapiens, UniProt Q01543 1-452).
T1 sequence: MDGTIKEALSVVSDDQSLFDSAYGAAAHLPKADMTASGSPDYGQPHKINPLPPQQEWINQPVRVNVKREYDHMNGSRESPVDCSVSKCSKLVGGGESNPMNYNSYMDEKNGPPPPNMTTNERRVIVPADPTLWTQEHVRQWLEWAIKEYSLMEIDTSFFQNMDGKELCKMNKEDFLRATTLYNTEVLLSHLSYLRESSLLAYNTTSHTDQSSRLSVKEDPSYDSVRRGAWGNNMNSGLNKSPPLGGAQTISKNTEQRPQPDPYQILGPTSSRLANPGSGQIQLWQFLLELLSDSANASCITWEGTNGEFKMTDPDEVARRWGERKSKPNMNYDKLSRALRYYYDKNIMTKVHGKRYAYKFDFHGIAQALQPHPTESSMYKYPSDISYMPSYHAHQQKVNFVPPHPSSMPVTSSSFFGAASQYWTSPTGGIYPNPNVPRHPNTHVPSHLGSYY
Put shortly:
(§1)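 Binding signal is given per hexamer as its read frequency for a factor divided by its frequency in the tag-only sample. GST-fused human transcription factors were expressed in yeast, captured on glutathione beads, barcoded with DNA and pooled with that sample, then incubated with 200 nmole of a 16-mer random double-stranded DNA library in Tris/NaCl/DTT/glycerol buffer for 30 min at room temperature. The pools were then washed, crosslinked, proximity-ligated, amplified by PCR and sequenced on an Illumina NextSeq500.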

Assay [2] deals with T2, ELK1 (Homo sapiens, UniProt P19419 1-428).
T2 sequence: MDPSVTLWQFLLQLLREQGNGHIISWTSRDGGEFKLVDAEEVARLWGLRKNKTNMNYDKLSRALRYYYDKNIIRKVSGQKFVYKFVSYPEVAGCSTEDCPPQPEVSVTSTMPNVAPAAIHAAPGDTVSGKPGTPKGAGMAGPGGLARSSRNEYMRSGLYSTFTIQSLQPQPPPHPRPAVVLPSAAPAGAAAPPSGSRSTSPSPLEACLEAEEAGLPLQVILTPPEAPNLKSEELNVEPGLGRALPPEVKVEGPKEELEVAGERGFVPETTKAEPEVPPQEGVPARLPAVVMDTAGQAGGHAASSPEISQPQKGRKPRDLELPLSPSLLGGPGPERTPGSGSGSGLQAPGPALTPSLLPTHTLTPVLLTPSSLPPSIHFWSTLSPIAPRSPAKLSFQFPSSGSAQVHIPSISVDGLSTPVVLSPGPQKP
The procedure, abridged: as §1

Assay [3] concerns the target T3, GABPA (Homo sapiens, UniProt Q06546 1-454).
T3 sequence: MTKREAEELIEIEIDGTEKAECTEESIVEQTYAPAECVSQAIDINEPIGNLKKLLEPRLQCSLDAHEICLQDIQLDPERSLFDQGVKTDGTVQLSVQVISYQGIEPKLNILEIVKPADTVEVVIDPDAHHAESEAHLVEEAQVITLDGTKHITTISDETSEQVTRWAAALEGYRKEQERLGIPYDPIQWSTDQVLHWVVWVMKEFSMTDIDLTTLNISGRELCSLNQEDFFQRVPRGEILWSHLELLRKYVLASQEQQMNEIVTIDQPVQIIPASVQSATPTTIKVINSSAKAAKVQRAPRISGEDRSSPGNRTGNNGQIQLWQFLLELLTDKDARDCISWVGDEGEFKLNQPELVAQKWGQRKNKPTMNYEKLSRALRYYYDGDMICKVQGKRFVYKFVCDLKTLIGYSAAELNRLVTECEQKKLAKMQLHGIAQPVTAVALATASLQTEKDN
Put shortly:
as §1

Assay [4] deals with T4, ERG (Homo sapiens, UniProt P11308 1-479).
T4 sequence: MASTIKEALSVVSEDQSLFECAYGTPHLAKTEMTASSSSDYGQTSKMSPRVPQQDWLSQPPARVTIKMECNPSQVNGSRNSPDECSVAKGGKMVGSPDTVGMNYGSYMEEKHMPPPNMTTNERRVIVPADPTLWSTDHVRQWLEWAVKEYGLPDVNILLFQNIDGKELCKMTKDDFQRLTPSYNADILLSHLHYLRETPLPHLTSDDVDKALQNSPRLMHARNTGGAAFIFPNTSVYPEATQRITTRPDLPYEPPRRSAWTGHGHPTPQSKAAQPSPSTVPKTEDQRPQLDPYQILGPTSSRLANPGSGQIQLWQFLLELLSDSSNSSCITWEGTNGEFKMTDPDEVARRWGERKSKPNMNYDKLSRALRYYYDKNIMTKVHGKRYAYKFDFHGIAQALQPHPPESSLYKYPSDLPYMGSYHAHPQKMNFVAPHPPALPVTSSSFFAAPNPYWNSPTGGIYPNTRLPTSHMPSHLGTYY
Put shortly: as §1

Assay [5] has as its target ELF1 (Homo sapiens, UniProt P32519 1-619). Put shortly:
as §1

Assay [6] concerns the target T5, EHF (Homo sapiens, UniProt Q9NZC4 1-300).
T5 sequence: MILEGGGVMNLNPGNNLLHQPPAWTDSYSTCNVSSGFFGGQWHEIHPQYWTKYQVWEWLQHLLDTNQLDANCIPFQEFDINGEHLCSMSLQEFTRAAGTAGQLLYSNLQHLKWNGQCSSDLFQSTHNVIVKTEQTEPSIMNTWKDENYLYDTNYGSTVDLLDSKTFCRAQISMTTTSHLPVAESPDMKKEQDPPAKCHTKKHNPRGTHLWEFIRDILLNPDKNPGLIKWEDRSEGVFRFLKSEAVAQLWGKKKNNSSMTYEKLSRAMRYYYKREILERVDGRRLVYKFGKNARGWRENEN
The procedure, abridged: as §1

For assay [7], the target named is SPI1 (Homo sapiens, UniProt P17947 1-270). The procedure, abridged: as §1
Assay [8] has as its target SPIB (Homo sapiens, UniProt Q01892 1-262). The procedure, abridged:
as §1

Assay [9] deals with T6, ELK3 (Homo sapiens, UniProt P41970 1-407).
T6 sequence: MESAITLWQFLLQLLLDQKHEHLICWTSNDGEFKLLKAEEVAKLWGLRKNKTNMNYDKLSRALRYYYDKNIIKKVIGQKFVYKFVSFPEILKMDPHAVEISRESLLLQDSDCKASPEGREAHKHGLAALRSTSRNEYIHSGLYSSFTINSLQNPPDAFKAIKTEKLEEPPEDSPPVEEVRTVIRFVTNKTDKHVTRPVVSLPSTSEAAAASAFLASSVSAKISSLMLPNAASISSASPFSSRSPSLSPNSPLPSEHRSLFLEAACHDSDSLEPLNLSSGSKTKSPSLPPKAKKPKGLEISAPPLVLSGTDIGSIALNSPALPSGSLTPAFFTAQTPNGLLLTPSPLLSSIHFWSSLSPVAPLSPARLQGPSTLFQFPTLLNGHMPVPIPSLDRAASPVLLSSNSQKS
Put shortly: as §1

Chain of ELF1 (P32519 whole entry): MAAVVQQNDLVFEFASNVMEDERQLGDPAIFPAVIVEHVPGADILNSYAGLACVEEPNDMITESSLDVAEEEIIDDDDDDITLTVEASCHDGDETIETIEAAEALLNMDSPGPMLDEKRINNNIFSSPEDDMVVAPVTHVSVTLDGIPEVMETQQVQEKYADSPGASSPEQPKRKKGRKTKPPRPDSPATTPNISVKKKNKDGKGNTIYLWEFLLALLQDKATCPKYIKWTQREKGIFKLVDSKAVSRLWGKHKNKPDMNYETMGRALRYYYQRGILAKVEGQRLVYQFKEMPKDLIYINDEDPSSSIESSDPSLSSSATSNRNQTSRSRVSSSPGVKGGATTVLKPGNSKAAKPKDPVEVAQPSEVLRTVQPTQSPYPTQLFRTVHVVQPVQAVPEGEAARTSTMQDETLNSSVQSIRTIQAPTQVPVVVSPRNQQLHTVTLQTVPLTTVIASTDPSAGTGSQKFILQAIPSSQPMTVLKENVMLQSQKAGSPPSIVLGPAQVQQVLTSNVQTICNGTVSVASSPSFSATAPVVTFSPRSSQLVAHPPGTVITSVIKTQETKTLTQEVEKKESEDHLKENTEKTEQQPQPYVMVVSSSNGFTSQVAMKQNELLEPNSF
Chain of SPIB (Q01892 whole entry): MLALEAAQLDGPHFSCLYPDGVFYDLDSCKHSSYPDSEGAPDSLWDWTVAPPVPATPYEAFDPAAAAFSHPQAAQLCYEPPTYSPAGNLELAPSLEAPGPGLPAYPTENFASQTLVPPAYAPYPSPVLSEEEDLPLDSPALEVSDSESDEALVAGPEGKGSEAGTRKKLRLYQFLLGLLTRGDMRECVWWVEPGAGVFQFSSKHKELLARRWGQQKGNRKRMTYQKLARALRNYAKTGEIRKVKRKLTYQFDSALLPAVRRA

In the case of CTCTTT, the binding signal in assay [1] was 1.37 fold enrichment (6-mer frequency, TF over GST control); in assay [2] it was 1.33 fold enrichment (6-mer frequency, TF over GST control); in assay [3], 1.39 fold enrichment (6-mer frequency, TF over GST control); in [4], 1.43 fold enrichment (6-mer frequency, TF over GST control); in [5] it was 1.53 fold enrichment (6-mer frequency, TF over GST control); in assay [6], 1.55 fold enrichment (6-mer frequency, TF over GST control). Besides, the binding signal in assay [7] is 2.23 fold enrichment (6-mer frequency, TF over GST control); in [8] it was 1.42 fold enrichment (6-mer frequency, TF over GST control); in assay [9], 1.66 fold enrichment (6-mer frequency, TF over GST control).

As for CAATCT, the binding signal is 1.24 fold enrichment (6-mer frequency, TF over GST control) in assay [1]; 1.18 fold enrichment (6-mer frequency, TF over GST control) in assay [2]; 1.18 fold enrichment (6-mer frequency, TF over GST control) in [3]; 1.13 fold enrichment (6-mer frequency, TF over GST control) in [4]; 1.22 fold enrichment (6-mer frequency, TF over GST control) in [5]; 1.17 fold enrichment (6-mer frequency, TF over GST control) in [6]. The binding signal in assay [7] is 1.26 fold enrichment (6-mer frequency, TF over GST control); in assay [8] it was 1.23 fold enrichment (6-mer frequency, TF over GST control); in assay [9] it was 1.14 fold enrichment (6-mer frequency, TF over GST control).

Consider CCTTGC, for which the binding signal is 1.31 fold enrichment (6-mer frequency, TF over GST control) in [1]; 1.28 fold enrichment (6-mer frequency, TF over GST control) in assay [2]; 1.33 fold enrichment (6-mer frequency, TF over GST control) in [3]; 1.2 fold enrichment (6-mer frequency, TF over GST control) in [4]; 1.45 fold enrichment (6-mer frequency, TF over GST control) in assay [5]; 1.28 fold enrichment (6-mer frequency, TF over GST control) in [6]. In addition, the binding signal in [7] was 1.27 fold enrichment (6-mer frequency, TF over GST control); in [8], 1.24 fold enrichment (6-mer frequency, TF over GST control); in assay [9] it was 1.16 fold enrichment (6-mer frequency, TF over GST control).

As to CCCGAC, the binding signal in assay [1] was 1.31 fold enrichment (6-mer frequency, TF over GST control); in [2] it was 1.28 fold enrichment (6-mer frequency, TF over GST control); in [3], 1.39 fold enrichment (6-mer frequency, TF over GST control); in assay [4] it was 1.43 fold enrichment (6-mer frequency, TF over GST control); in assay [5], 1.42 fold enrichment (6-mer frequency, TF over GST control); in assay [6], 1.31 fold enrichment (6-mer frequency, TF over GST control). The binding signal in assay [7] is 1.29 fold enrichment (6-mer frequency, TF over GST control); in [8] it was 1.44 fold enrichment (6-mer frequency, TF over GST control); in assay [9], 1.43 fold enrichment (6-mer frequency, TF over GST control).

Turning to TAAACT, the binding signal in [1] was 1.13 fold enrichment (6-mer frequency, TF over GST control); in assay [2] it was 1.24 fold enrichment (6-mer frequency, TF over GST control); in assay [3], 1.19 fold enrichment (6-mer frequency, TF over GST control); in [4], 1.14 fold enrichment (6-mer frequency, TF over GST control); in assay [5], 1.13 fold enrichment (6-mer frequency, TF over GST control); in assay [6] it was 1.15 fold enrichment (6-mer frequency, TF over GST control). Besides, the binding signal in assay [7] was 1.15 fold enrichment (6-mer frequency, TF over GST control); in [8], 1.23 fold enrichment (6-mer frequency, TF over GST control); in assay [9], 1.27 fold enrichment (6-mer frequency, TF over GST control).

In the case of ATCCCT, the binding signal was 1.35 fold enrichment (6-mer frequency, TF over GST control) in assay [1]; 1.28 fold enrichment (6-mer frequency, TF over GST control) in [2]; 1.22 fold enrichment (6-mer frequency, TF over GST control) in [3]; 1.24 fold enrichment (6-mer frequency, TF over GST control) in [4]; 1.31 fold enrichment (6-mer frequency, TF over GST control) in assay [5]; 1.22 fold enrichment (6-mer frequency, TF over GST control) in [6]. Besides, the binding signal in assay [7] is 1.16 fold enrichment (6-mer frequency, TF over GST control); in assay [8], 1.27 fold enrichment (6-mer frequency, TF over GST control); in assay [9], 1.12 fold enrichment (6-mer frequency, TF over GST control).

In the case of TTCTCC, the binding signal is 1.42 fold enrichment (6-mer frequency, TF over GST control) in assay [1]; 1.45 fold enrichment (6-mer frequency, TF over GST control) in [2]; 1.6 fold enrichment (6-mer frequency, TF over GST control) in assay [3]; 1.43 fold enrichment (6-mer frequency, TF over GST control) in assay [4]; 1.56 fold enrichment (6-mer frequency, TF over GST control) in [5]; 1.62 fold enrichment (6-mer frequency, TF over GST control) in [6]. Moreover, the binding signal in assay [7] was 1.63 fold enrichment (6-mer frequency, TF over GST control); in [8], 1.61 fold enrichment (6-mer frequency, TF over GST control); in assay [9], 1.6 fold enrichment (6-mer frequency, TF over GST control).

On to TACTAT, for which the binding signal in assay [1] was 1.5 fold enrichment (6-mer frequency, TF over GST control); in assay [2] it was 1.24 fold enrichment (6-mer frequency, TF over GST control); in assay [3], 1.44 fold enrichment (6-mer frequency, TF over GST control); in assay [4], 1.33 fold enrichment (6-mer frequency, TF over GST control); in assay [5], 1.31 fold enrichment (6-mer frequency, TF over GST control); in assay [6] it was 1.39 fold enrichment (6-mer frequency, TF over GST control). Moreover, the binding signal is 1.3 fold enrichment (6-mer frequency, TF over GST control) in assay [7]; 1.42 fold enrichment (6-mer frequency, TF over GST control) in [8]; 1.24 fold enrichment (6-mer frequency, TF over GST control) in [9].

The values above are taken from publication PMC7862700, “An all-to-all approach to the identification of sequence-specific readers for epigenetic DNA modifications on cytosine”.
